Assay results: PubChem BioAssay AID1159580 (chemical genetic matrix, 2015)
The campaign covered roughly 5,500 compounds. About 2,000 (36%) were called active. About 18% were inconclusive and are not listed. Cut-off read from the data, not from the text of the source: active = normalized growth mostly below about 0.91 (no sharp cut-off); inconclusive = no clear call, values can overlap the other calls; inactive = mostly above about 0.92. The list shows a part of the results.

Assay: chemical genetic growth profiling, strain panel (AID 1159580);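 note: tested at 20 µM; growth read once vehicle control cultures reached saturation at 30 °C; 1 = growth at the plate median or of vehicle wells; lower values mean less growth of the strain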
Conditions: S. cerevisiae deletion strains, growth OD

Measured: normalized growth

COc1c2c(nc3ccccc13)OC(C(C)(O)CO)C2 (stereo not given)
inactive: locus YAL040C, strain CLN3, hits give low values 1.01 | locus YCL061C, strain MRC1 (second series), hits give low values 1.01 | locus YDR363W, strain ESC2, hits give low values 0.993 | locus YER002W, strain NOP16, hits give low values 1.01 | locus YJR075W, strain HOC1, hits give low values 0.994 | locus YMR263W, strain SAP30, hits give low values 0.998 | locus YMR307W, strain GAS1, hits give low values 1.01 | locus YNL128W, strain TEP1, hits give low values 1.02 | locus YNL153C, strain GIM3, hits give low values 1.04 | locus YNL175C, strain NOP13, hits give low values 1.01 | locus YNL197C, strain WHI3, hits give low values 1.01 | locus YNL224C, strain SQS1, hits give low values 1.01 | locus YOR083W, strain WHI5 (second series), hits give low values 1 | locus YPL055C, strain LGE1, hits give low values 0.99 | locus YPL241C, strain CIN2, hits give low values 1
